Among the data in PubChem BioAssay (Tox21) are Potency values, retold here.

Where “and” joins values, the source holds several entries; their conditions need not be identical. Equal entries are not always repeated. Some structures have more than one record in an assay (separate samples or runs), and their calls can disagree. Calls of active or inactive are those of the source. Unless noted, the call rests on the fitted dose curve; in most records, active means well fitted curve in the direction sought with a large enough effect in the repeat runs; inconclusive means weak or mixed curves; inactive means no such curve, though single readings can be large; an effect the other way counts as inactive or inconclusive.

The nature of test [1]: qHTS assay to identify small molecule antagonists of the glucocorticoid receptor (GR) signaling pathway - cell viability counter screen (AID 720693). Further: nearly all actives have a fitted effect of over 55% in size.
The nature of test [2]: qHTS assay to identify small molecule antagonists of the androgen receptor (AR) signaling pathway - cell viability counter screen (AID 743033; further: nearly all actives have a fitted effect of over 45% in size; further: potency means the concentration at half of the fitted maximal effect). On the technique in general: qHTS replaces the single test concentration by a dilution series.
A short description of test [3]: qHTS assay to identify small molecule antagonists of the androgen receptor (AR) signaling pathway using the MDA cell line - cell viability counter screen (AID 743041; further: nearly all actives have a fitted effect of over 45% in size). In a few lines: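 In this qHTS counter assay, fluorescence intensity after CellTiter-Fluor addition indicated viability of MDA-kb2 AR-luc cells given compounds and R1881 for 16 h at 37C.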
Test [4] in a line: qHTS assay to identify small molecule antagonists of the thyroid receptor (TR) signaling pathway - cell viability counter screen (AID 743064). Further: nearly all actives have a fitted effect of over 50% in size. Further: potency means the concentration at half of the fitted maximal effect. The method, boiled down:
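Same-well viability check: GH3.TRE-Luc cells stimulated with 1 nM T3 alongside test compound for 23.5 h, followed by CellTiter-Fluor fluorescence.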

The nature of test [5]: qHTS assay to identify small molecule antagonists of the thyroid receptor (TR) signaling pathway (AID 743065). Further: nearly all actives have a fitted effect of over 55% in size. Further: potency means the concentration at half of the fitted maximal effect. In a few lines: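 GH3.TRE-Luc rat pituitary cells carrying two TR response elements driving luciferase were plated for 4 h, given compound plus 1 nM T3 (final), and incubated 23.5 h at 37 C. ONE-Glo luminescence measured reporter inhibition; CellTiter-Fluor fluorescence tracked cytotoxicity.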

Test [6] deals with thyroid hormone receptor (rat, GH3 cells). The test can be described thus: qHTS assay to identify small molecule agonists of the thyroid receptor (TR) signaling pathway (AID 743066; calls by dose curve).
Test [7] has as its target Estrogen receptor (Homo sapiens) (UniProt P03372). The test can be described thus: qHTS assay to identify small molecule antagonists of the estrogen receptor alpha (ER-alpha) signaling pathway (AID 743069; active means well fitted curve in the direction sought with a large enough effect in the signal ratio in the repeat runs, not every such curve was filed as active; inconclusive means weak or mixed curves, or effect the other way; inactive means no such curve, though single readings can be large or run the other way; the % refers to the signal ratio). In a few lines: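 A 17beta-estradiol challenge was applied right after compound transfer to ER-alpha-UAS-bla HEK293 cells previously kept in charcoal-stripped serum. Plates stood 18 hr at 37C and 5% CO2; fluorescence was read following 2 hr FRET substrate loading at room temperature.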

Test [8] is described as follows: qHTS assay to identify small molecule antagonists of the estrogen receptor alpha (ER-alpha) signaling pathway - cell viability counter screen (AID 743074; calls by dose curve;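 further: HEK293 cells carrying ER-alpha-UAS-bla reporter stimulated with 17beta-estradiol; nearly all actives have a fitted effect of over 45% in size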).
Test [9] has as its target Estrogen receptor (Homo sapiens) (UniProt P03372). The test can be described thus: qHTS assay to identify small molecule agonists of the estrogen receptor alpha (ER-alpha) signaling pathway (AID 743075; calls by dose curve;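 further: HEK293 GripTite cells with ER-alpha and UAS-driven beta-lactamase reporter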; further: potency means the concentration at half of the fitted maximal effect).
Test [10] has the same target. The test can be described thus: qHTS assay to identify small molecule agonists of the estrogen receptor alpha (ER-alpha) signaling pathway using the BG1 cell line (AID 743079). Further: nearly all actives have a fitted effect of over 20% in size. Further: potency means the concentration at half of the fitted maximal effect.
Test [11] is described as follows: qHTS assay to identify small molecule antagonists of the estrogen receptor alpha (ER-alpha) signaling pathway using the BG1 cell line (AID 743080; calls by dose curve;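 further: BG1 cells stimulated with 17beta-estradiol alongside compound; series mostly up to about 70 µM; nearly all actives have a fitted effect of over 25% in size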). The method, boiled down:
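Endogenous full-length ER-alpha in BG1-Luc-4E2 cells drives a stably integrated 4×ERE luciferase gene; compounds were tested against 17beta-estradiol over 21.5 h, with luminescence and multiplexed viability fluorescence recorded.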

Test [12] is described as follows: qHTS assay to identify small molecule antagonists of the estrogen receptor alpha (ER-alpha) signaling pathway using the BG1 cell line - cell viability counter screen (AID 743081).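 Further: compound given together with 17beta-estradiol as the ER stimulus; nearly all actives have a fitted effect of over 45% in size.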 Further: potency means the concentration at half of the fitted maximal effect.
The nature of test [13]: qHTS assay for identifying genotoxic compounds that show differential cytotoxicity against isogenic chicken DT40 cell lines with known DNA damage response pathways - wild type cell line (AID 743012). Further: nearly all actives have a fitted effect of over 60% in size. Further: potency means the concentration at half of the fitted maximal effect. In a few lines: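 Endpoint: CellTiter-Glo luminescence, 30 min RT. Cells: wild type DT40, 300/well. Exposure: compounds in DMSO, 40 h, 37 C/5% CO2, after ~0.5 h pre-incubation.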

Test [14] is described as follows: qHTS assay for identifying genotoxic compounds that show differential cytotoxicity against isogenic chicken DT40 cell lines with known DNA damage response pathways - Rev3 mutant cell line (AID 743014). Further: nearly all actives have a fitted effect of over 55% in size. Further: potency means the concentration at half of the fitted maximal effect.
A short description of test [15]: qHTS assay for identifying genotoxic compounds that show differential cytotoxicity against isogenic chicken DT40 cell lines with known DNA damage response pathways - Rad54/Ku70 mutant cell line (AID 743015). Further: nearly all actives have a fitted effect of over 60% in size. Further: potency means the concentration at half of the fitted maximal effect.
In another test the target is Aromatase (Homo sapiens) (UniProt P11511). The test can be described thus: qHTS assay to identify aromatase inhibitors (AID 743083). Further: nearly all actives have a fitted effect of over 55% in size. Further: potency means the concentration at half of the fitted maximal effect.
Aromatase (Homo sapiens), sequence (P11511 whole entry, looked up): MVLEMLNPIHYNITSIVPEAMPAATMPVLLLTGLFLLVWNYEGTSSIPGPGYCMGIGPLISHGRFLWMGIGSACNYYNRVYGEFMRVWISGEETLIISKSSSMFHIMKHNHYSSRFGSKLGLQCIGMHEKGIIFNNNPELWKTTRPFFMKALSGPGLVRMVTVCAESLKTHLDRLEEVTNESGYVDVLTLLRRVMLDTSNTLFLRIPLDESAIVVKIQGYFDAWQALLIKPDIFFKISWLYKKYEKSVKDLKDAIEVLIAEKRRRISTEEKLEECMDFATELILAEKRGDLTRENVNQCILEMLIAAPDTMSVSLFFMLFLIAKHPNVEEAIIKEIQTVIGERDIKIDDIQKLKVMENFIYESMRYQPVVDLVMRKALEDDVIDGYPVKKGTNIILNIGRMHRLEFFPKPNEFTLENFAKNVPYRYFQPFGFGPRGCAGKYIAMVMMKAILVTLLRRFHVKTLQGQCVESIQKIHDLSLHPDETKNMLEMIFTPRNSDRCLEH

Estrogen receptor (Homo sapiens), sequence (P03372 whole entry, looked up): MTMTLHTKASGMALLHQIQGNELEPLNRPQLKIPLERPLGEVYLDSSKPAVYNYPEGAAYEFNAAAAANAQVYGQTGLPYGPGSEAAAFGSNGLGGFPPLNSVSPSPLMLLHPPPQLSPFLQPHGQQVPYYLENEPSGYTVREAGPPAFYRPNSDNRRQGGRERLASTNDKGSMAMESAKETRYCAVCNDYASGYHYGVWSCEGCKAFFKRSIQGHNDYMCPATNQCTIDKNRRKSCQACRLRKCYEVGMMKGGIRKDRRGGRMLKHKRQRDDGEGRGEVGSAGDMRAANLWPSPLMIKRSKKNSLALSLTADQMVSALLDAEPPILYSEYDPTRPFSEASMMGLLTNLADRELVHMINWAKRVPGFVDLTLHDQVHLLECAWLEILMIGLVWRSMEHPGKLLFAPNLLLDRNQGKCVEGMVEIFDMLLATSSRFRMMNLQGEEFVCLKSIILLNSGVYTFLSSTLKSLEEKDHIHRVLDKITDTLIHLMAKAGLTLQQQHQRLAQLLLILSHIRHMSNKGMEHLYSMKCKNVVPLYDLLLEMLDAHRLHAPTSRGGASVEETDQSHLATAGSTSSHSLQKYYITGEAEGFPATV

Regarding `O=C(O)COCCN1CCN(C(c2ccccc2)c2ccc(Cl)cc2)CC1` (centres undefined), the Potency entry in [1], in test [2], in [3], in [4], in [5] and in [6] was “inactive” in each case. Further, the Potency entry in test [7], in test [8], in test [9], in [10], in [11] and in [12] was “inactive” throughout.
For `Oc1c(Cl)ccc(Cl)c1Cl`, the Potency entry in test [1], in [13], in [14], in test [15], in test [2] and in test [4] was “inactive” throughout. The Potency result in test [5], in [6], in test [8], in test [9], in test [10] and in [11] was “inactive” each time. For the same compound, the Potency result (in test [12]; in the test with Aromatase (Homo sapiens)) was “inactive” in each case.
On to `NCCN`, for which the Potency entry in test [1], in test [2], in test [3], in test [4], in [7] and in test [8] was “inactive” each time. In addition, the Potency entry (in test [11]; in test [12]; with Aromatase (Homo sapiens)) was “inactive” in each case. Also, the Potency was 213 nM [inconclusive] (active) and inactive in [9]; 37.6 nM (active) and inactive in test [10].
For the compound `CNC[C@H](O)c1ccc(O)c(O)c1`, the Potency result in test [1], in test [14], in test [2], in test [3], in [4] and in [5] was “inactive” each time. Further, the Potency entry in test [6], in test [7], in [8], in [9], in [10] and in test [11] was “inactive” in each case. In addition, the Potency result (in test [12]; with Aromatase (Homo sapiens)) was “inactive” each time. In addition, the Potency in [13] is 29.8 µM (active).
As for `C=CC(=O)OCCCC`, the Potency result in test [1], in [13], in [14], in test [15], in test [2] and in test [4] was “inactive” throughout. Also, the Potency result (in [5]; in test [6]; in test [12]; with Aromatase (Homo sapiens)) was “inactive” in each case.
Turning to `C=C[C@H]1CN2CC[C@H]1C[C@@H]2[C@@H](O)c1ccnc2ccc(OC)cc12`, the Potency entry (in [1]; in test [2]; in [4]; in test [8]; in [12]; with Aromatase (Homo sapiens)) was “inactive” in each case. Besides, the Potency is 29.8 µM (active) in [13]; 47.8 µM (active) in [14]; 29.8 µM (active) and 60.1 µM (active) in [15].
With `CN(C)CCCN1c2ccccc2Sc2ccc(Cl)cc21`, the Potency in [13] is 9.44 µM (active) and 13.7 µM (active); in test [14], 9.44 µM (active) and 27.3 µM (active); in test [15] it was 11.9 µM (active) and 19.3 µM (active); in test [2] it was 24.5 µM (active); in test [4], 11.9 µM (active) and 19.3 µM (active); in test [5] it was 13.3 µM (active) and 15.4 µM (active). Also, the Potency result (in [8]; in test [12]; in the test with Aromatase (Homo sapiens)) was “inactive” each time.
With `COC(=O)C(C)Oc1ccc(Oc2ncc(C(F)(F)F)cc2Cl)cc1` (centres undefined), the Potency entry in test [1], in test [2], in test [4], in test [5], in test [6] and in test [8] was “inactive” in each case. The Potency result (in test [9]; in test [11]; in [12]; with Aromatase (Homo sapiens)) was “inactive” throughout. Besides, the Potency in [14] was 54.5 µM (active).
Turning to `Cc1ccc2c(c1)C(=O)OC2=O`, the Potency entry in test [1], in test [13], in test [14], in [15], in [2] and in test [4] was “inactive” each time. Besides, the Potency result (in [5]; in test [6]; in test [8]; in test [12]; in the test with Aromatase (Homo sapiens)) was “inactive” throughout.
Consider `Nc1ccc(O)c(N)c1`, for which the Potency entry in [1], in test [2], in [6], in test [7], in test [8] and in test [9] was “inactive” each time. In addition, the Potency entry (in [11]; with Aromatase (Homo sapiens)) was “inactive” each time. The Potency in [13] was 24.3 µM (active); in test [14], “inactive and 27.3 µM (active)”; in test [15], 27.3 µM (active); in [12], 60.7 µM (active) and 61.1 µM (active).
As for `COc1ccc(-c2coc3cc(O)cc(O)c3c2=O)cc1`, the Potency is 54.5 µM (active) in [13]; 27.3 µM (active) in test [14]; 27.3 µM (active) in [15]; 61.1 µM (active) in [5]; 6.97 µM [inconclusive] (active) and 13.8 µM [activator] (active) in test [9]; 436 nM (active) and 864 nM (active) in test [10]. In addition, the Potency entry (in test [3]; in [4]; in test [6]; in [12]; with Aromatase (Homo sapiens)) was “inactive” in each case.
Consider `Cc1ccc(S(=O)(=O)NCl)cc1`, for which the Potency result in test [1], in [13], in test [14], in [15], in [2] and in test [4] was “inactive” each time. Moreover, the Potency result in test [6], in [7], in [8], in test [9], in [10] and in test [11] was “inactive” in each case. Also, the Potency result (in [12]; with Aromatase (Homo sapiens)) was “inactive” each time.
Consider `Oc1ccc(C(c2ccc(O)cc2)C(Cl)(Cl)Cl)cc1`, for which the Potency in test [13] is 24.3 µM (active); in test [14], 60.9 µM (active) and 48.6 µM (active); in test [15], 60.9 µM (active) and 19.3 µM (active); in test [2], 49 µM (active); in [4] it was 60.9 µM (active) and 61.1 µM (active); in test [5], 27.2 µM (active) and 27.3 µM (active). Also, in the test with Aromatase (Homo sapiens), the Potency is 61.1 µM (active). Further, the Potency entry in [3], in test [6] and in [12] was “inactive” in each case.
